structure (smiles),measurement,setting,value
Nc1nccc(-c2c(-c3ccc(F)cc3)ncn2CCCN2CCOCC2)n1 [SB-216385],Kinases covered,MAP2K4,MAP2K4
CN(C)C/C=C/C(=O)Nc1ccc(C(=O)Nc2cccc(Nc3ncc(Cl)c(-c4c[nH]c5ccccc45)n3)c2)cc1 [THZ1],Kinases covered,MAP3K11,MAP3K11
CCn1c(-c2nonc2N)nc2ccccc21 [SB-693162],Kinases covered,MAP3K19,MAP3K19
Cc1cccc(CC(=O)N2CCc3c2ccc(-c2cn(C)c4ncnc(N)c24)c3F)n1 [GSK2656157],Kinases covered,MAP3K2,MAP3K2
CC(C)(C)c1ccc(C(=O)Nc2cn3cc(-c4cccnc4)ccc3n2)cc1 [TPKI-58],Kinases covered,MAP3K5,MAP3K5
Cc1cc(-c2ccc3c(c2)CC[C@@H](N[C@@H](C)c2ccccc2)C3)cnc1N [GW412617],Kinases covered,MAP4K2,MAP4K2
Cl.O=C1Nc2ccc(-c3cccnc3)cc2C1=Cc1cc(Br)c(O)c(Br)c1 [GW429374A],Kinases covered,MAP4K4,MAP4K4
COCCNC(=O)c1ccc(-c2cc(C(=O)NC3CC3)cc(F)c2C)cc1 [GW868318],Kinases covered,MAPK11,MAPK11
Cc1ccc(C(=O)NCC(N)=O)cc1-n1c(C)cc(OCc2ccc(F)cc2F)c(Br)c1=O [PFE-PKIS 1],Kinases covered,MAPK11,MAPK11
